The results in this text go back to PubChem BioAssay (NCI).

Structures are written as SMILES. Compounds without any hit were thinned out: in the full panel of roughly 83,000, 20% have a hit.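 Negative percent growth values reflect cell death: -40 means 40% of the cells present at the start died, and -100 means all died.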 Activity calls are given as the source filed them.

For the assay, the system named is RPMI-8226 leukemia. Put plainly: NCI-60 one-dose screen, 48 h (100 = growth as untreated, 0 = no growth, -100 = all killed). The conditions noted are these: 10 µM. Here is the method: Growth inhibition of the RPMI-8226 human tumor cell line is measured as a screen for anti-cancer activity. Cells are grown in 96 well plates and exposed to the test compound for 48 hours. Compounds are tested at a single concentration, which is 10^-5 M for most compounds. The reported endpoint is percent growth (GI% or GIPRCNT), where numbers from 0 - 100% represent growth inhibition, and numbers from -100% - 0 represent cell death. For example, a value of 40 represents 60% growth inhibition. A value of 0 means no net growth occurred over the course of the experiment. A value of -40 indicates 40% of cells at the beginning of the experiment died by the end of the experiment. A value of -100 means all cells are dead at the end of the experiment.
NCI-60 Human Tumor Cell Lines Screen was performed using the standard one-dose NCI protocol, which is described in more detail at https://dtp.cancer.gov/discovery_development/nci-60/default.htm.
Compounds with GIPRCNT values below 10 were considered active. Activity score was based on GIPRCNT using the following formula: […]
Score is 0 for GIPRCNT values of 100 or above, 50 for GIPRCNT values of 0, and 100 for GIPRCNT values of -100.
Take `CC1(O)OC(COc2ccc(Cl)cc2)COC1O` (stereo not given): the growth is 109% (inactive). Then `Cc1ncc(C#N)c(N)n1`, with 103% (inactive). Turning to `O=C(Nc1cc(-c2ccccc2)[nH]n1)c1ccc(Cl)cc1`, the growth is 36.6% (inactive). The same measure for `O/N=C/c1ccc(O)cc1O`: 94.8% (inactive). In the case of `Cc1cc2ccccc2c(O)c1C#N`, the growth was 97.4% (inactive). The same measure for `Cc1ccc(C(O)C2CC2)cc1` (stereo not given): 99.3% (inactive); for `C=CCc1cc(C(C)=O)cc(OC)c1O`: 122% (inactive); for `COc1cccc(O)c1O`: 89.2% (inactive). Then `CCOC(=O)CSc1c([N+](=O)[O-])ncn1C`, with 99.7% (inactive). In the case of `CCN(CC)CCNc1ccc(CO)c2sc3ccccc3c(=O)c12`, the growth is 37% (inactive).

As for `[O-][N+](=Nc1cccc(Cl)c1)c1cccc(Cl)c1`, the growth is 81.9% (inactive). The same measure for `CC(=O)OCC1=CC2OC(=O)C3=COC(OC4OC(CO)C(O)C(O)C4O)C1C32` (stereo not given): 114% (inactive); for `Cc1c(C(=O)O)c(=O)n(-c2ccccc2)n1C`: 107% (inactive); for `CC(=O)CC(=O)N(C)C`: 97.9% (inactive). For the molecule `O=C(O)c1ccc(S(=O)(=O)O)cc1`, the growth is 98% (inactive). Then `CC1=CC(C)(C)NC(=S)N1c1ccc(S(=O)(=O)O)c2cccc(S(=O)(=O)O)c12`, with 113% (inactive); and `Sc1ccc(Nc2c3ccccc3nc3ccccc23)cc1`, with 44.2% (inactive). Then `COc1cc2c3c(n(C)c(=O)c2cc1OC)-c1cc2c(cc1C3=O)OCO2`, with 48.2% (inactive); and `O=C(O)/C=C/c1ccc2c(c1)CCC2`, with 99.2% (inactive). Then `Cc1ccc(/C=C2\SC(=S)N(c3ccc(F)cc3)C2=O)o1`, with 86.4% (inactive); and `CN(C)C(=O)Oc1cccc([N+](C)(C)C)c1`, with 117% (inactive).

On to `CN(C)C(C)(C)CC(C)(C)C`, for which the growth is 110% (inactive).

`CC(C)(C)c1cc(O)c(C(C)(C)C)cc1O`: the growth is 54.1% (inactive). Then `N#CSc1cc(S(N)(=O)=O)ccc1N`, with 109% (inactive); and `CCCCCC(C)(CC(=O)O)CC(=O)O`, with 119% (inactive). On to `CN(C)c1ccc2nc3ccc(=N)cc-3sc2c1`, for which the growth was 6.67% (active).

As for `CC(=Nc1ccccc1)C1=C(O)C(Cc2cccc(F)c2)NC1=O` (stereo not given), the growth is 9.85% (active). As for `Cc1ccc(C(=O)NC2c3ccccc3Oc3ccccc32)cc1`, the growth was 78.9% (inactive).

As for `NC(CSC(c1ccccc1)(c1ccccc1)c1ccccc1)C(=O)O` (stereo not given), the growth was 4.13% (active). The same measure for `COc1cc2c(cc1OC)[C@H](C(=O)O)[C@@H](c1ccc(OC(C)C)c(OC)c1)N(C)C2=O`: 95.7% (inactive).

`Cc1cc(=O)[nH]c(NN=C2CCCC2)n1`: the growth is 107% (inactive). Then `C/C(=N/NC(N)=O)c1ccco1`, with 118% (inactive); and `Cc1cc2nc(CO)[nH]c2cc1C`, with 87.9% (inactive); and `O=C1c2ccccc2C(=O)N1OCc1ccccc1`, with 102% (inactive). In the case of `Nc1ccc(CC(=O)O)c(N)c1`, the growth was 104% (inactive). Then `CCO/C=C1\SC(=S)N(c2cccc(C)c2)C1=O`, with 92.4% (inactive); and `COc1ccc(/C=C/c2cccc[n+]2C)cc1`, with 90.3% (inactive). The same measure for `CCCCOC(=O)c1ccc(C(C)C)cc1`: 110% (inactive); for `CC(=O)C1CCCCC1`: 96.4% (inactive). The same measure for `S=C1CCCCCN1`: 98.3% (inactive).
